Compound activity as filed in PubChem BioAssay.
DT40 TDP1 CPT: DT40-hTDP1 cell growth loss with CPT; chicken DT40 Tdp1-/-;hTDP1 cells + 20 nM CPT, ATP luminescence, 48 h; Potency, µM (doses to about 46.2 µM), inactives show at the highest dose activity change, negative = growth inhibition, most hits filed as inhibitors; actives 12% (n = 420,000); AID 686979; note: potency is the fitted concentration of half-maximal effect; nearly all actives have a fitted effect of over 55% in size
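Cell growth measured by CellTiter-Glo luminescence after a minimum 48 h, 37 C compound exposure with 20 nM CPT in Tdp1-knockout DT40 cells stably expressing hTDP1, seeded 400/well; qHTS titration format.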
DT40 TDP1 no CPT: qHTS for Inhibitors of human tyrosyl-DNA phosphodiesterase 1 (TDP1): qHTS in cells in absence of CPT. DT40 Tdp1-/- hTDP1 cells, no CPT, ATP luminescence, 48 h. Potency, µM (titrated, usually from 46.2 µM), inactives show at the highest dose activity change, negative = growth inhibition, usual class: inhibitors. actives 15% (n = 420,000); note: potency is the fitted concentration of half-maximal effect; nearly all actives have a fitted effect of over 55% in size
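No-CPT arm: Tdp1-/-;hTDP1 DT40 cells (400/well) plus compounds, incubated ≥48 hr at 37 °C. Readout CellTiter-Glo luminescence.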
IL-1B inflam inh: blocks inflammasome-driven IL-1 beta release; actives 4.7% (n = 360,000); activity change, % at 57.5 µM; THP-1 LPS/ATP IL-1B secretion, AlphaLISA, 16 h; stronger effect = lower value; in the data active = activity change below about -50%; inconclusive = mostly about -30% to -49%
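Secreted IL-1B measured by AlphaLISA bead assay after 16 h compound exposure of THP-1 cells; compounds (final up to 57.5 uM) added 1 h before LPS (250 ng/mL) and ATP (1.25 mM) stimulation; lower signal means less secretion.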
HT1080 IDH1KD tx: toxicity to HT-1080 IDH1 knockdown cells (counter line). Potency, µM (series often up to 46.1 µM), for inactives: at the highest dose activity, negative = toxicity, usual class: cytotoxic. actives 2% (n = 360,000). HT-1080 IDH1 knockdown viability, ATP luminescence, 48 h. AID 686971;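 note: potency is the fitted concentration of half-maximal effect; 0% = DMSO wells and -100% = cell-free medium wells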
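In this qHTS, HT-1080 cells depleted of IDH1 are exposed for 48 h at 37 °C to compound titrations. Toxicity is scored from CellTiter-Glo luminescence, with DMSO as full viability and medium alone as none.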
HT1080NT lethal: kills 2HG-producing HT-1080-NT fibrosarcoma cells. HT-1080-NT fibrosarcoma viability, CellTiter-Glo ATP luminescence, 48 h. Potency, µM (titrated, usually from 46.1 µM), without a hit: at the highest dose activity, negative = less viability, most hits filed as cytotoxic. actives 1.6% (n = 360,000). AID 686970;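 note: NT is the 2HG producing partner of a matched IDH1 knockdown line; potency is the fitted concentration of half-maximal effect; 0% = DMSO-treated cells and -100% = media-only wells without cells; nearly all actives have a fitted effect of over 55% in size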
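750 cells/well, RPMI + 5% FBS; 2 h settle, compound pin-transfer, 48 h at 37 degrees C. CellTiter-Glo 10 min RT, luminescence. Normalized to DMSO and media-only wells.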
Active calls of the source: *. Most compounds without a hit are left out; they make up all but 19% or so of the library. Unless noted, calls come from the whole dose curve; as a rule, active = well fitted curve in the direction sought with a large enough effect; inconclusive = small, poorly fitted or top-dose-only effect, or another doubt; inactive = no such curve, though single readings can be large; an effect the other way counts as inactive or inconclusive. Unless noted, % is set by controls: 0 for no effect and ±100 for the full control effect.

How did Cc1ccc(CN2C(=O)C(O)(c3c[nH]c4ccccc34)c3cc(Cl)ccc32)cc1 (configuration not stated) do in these assays?
DT40 TDP1 CPT: inconclusive; DT40 TDP1 no CPT: 23µM*

Results for OC(CN1CCCCC1)c1cc(-c2ccccc2)on1 (configuration not stated) ?
DT40 TDP1 CPT: 13%; DT40 TDP1 no CPT: -4%

What do the screens show for `O=C(CNC(=O)c1ccc(Cl)cc1)OCc1cc(=O)n2nc(C3CCCCC3)sc2n1`?
DT40 TDP1 CPT: -25%; DT40 TDP1 no CPT: -11%

What do the screens show for `COc1ccc(CNc2ncc(-c3ccc(F)cc3)n2C)c2ccccc12`?
DT40 TDP1 CPT: 23µM*; DT40 TDP1 no CPT: 16µM*; IL-1B inflam inh: -82*; HT1080 IDH1KD tx: inconclusive; HT1080NT lethal: 23µM*

How did CCCCCCCCNCCS(=O)(=O)NC1CCCCC1 do in these assays?
DT40 TDP1 CPT: inconclusive; DT40 TDP1 no CPT: inconclusive; IL-1B inflam inh: -70*; HT1080 IDH1KD tx: -15%; HT1080NT lethal: -13%

How did Cc1nc(Nc2ccc(Cl)c(Cl)c2)sc1C(=O)Nc1ccccc1 do in these assays?
DT40 TDP1 CPT: 6.5µM*; DT40 TDP1 no CPT: 15µM*; IL-1B inflam inh: -26; HT1080 IDH1KD tx: -23%; HT1080NT lethal: inconclusive

How did CCOC(=O)C(C)N1C(=O)S/C(=C/c2ccc3c(c2)n(C)c(=O)n3C)C1=O (configuration not stated) do in these assays?
DT40 TDP1 CPT: inconclusive; DT40 TDP1 no CPT: inconclusive; IL-1B inflam inh: -27; HT1080 IDH1KD tx: 4%; HT1080NT lethal: 6%

Results for COc1ccc(C(=O)N2CCC3(CCCN(Cc4cc(C(F)(F)F)cc(C(F)(F)F)c4)C3)CC2)cc1 ?
DT40 TDP1 CPT: 21µM*; DT40 TDP1 no CPT: inconclusive

Results for Cn1c(=O)c2c(-c3ccccc3)n(N3CCOCC3)cc2n(C)c1=O ?
DT40 TDP1 CPT: inconclusive; DT40 TDP1 no CPT: inconclusive; IL-1B inflam inh: -5; HT1080 IDH1KD tx: 12%; HT1080NT lethal: 3%

How did O=S(=O)(Nc1nc2ccccc2nc1NCc1ccco1)c1cccs1 do in these assays?
DT40 TDP1 CPT: -1%; DT40 TDP1 no CPT: -9%; IL-1B inflam inh: 28; HT1080 IDH1KD tx: 3%; HT1080NT lethal: 10%

How did c1ccc(-c2nnc(N3CCOCC3)nc2-c2ccccc2)cc1 do in these assays?
DT40 TDP1 CPT: 16µM*; DT40 TDP1 no CPT: inconclusive; IL-1B inflam inh: -9; HT1080 IDH1KD tx: -3%; HT1080NT lethal: 3%

Results for COc1ccc(-c2cc(OC)c3c(C)oc(C)c3c(=O)c2)cc1OC ?
DT40 TDP1 CPT: inconclusive; DT40 TDP1 no CPT: inconclusive; IL-1B inflam inh: inconclusive; HT1080 IDH1KD tx: -21%; HT1080NT lethal: -15%

What do the screens show for `CCOC(=O)c1c(NC(=O)c2ccc(N3C(=O)[C@@H]4[C@H](C3=O)[C@H]3C=C[C@@H]4C3)cc2)sc2c1CC(C)CC2` (some centres not stated)?
DT40 TDP1 CPT: -45%; DT40 TDP1 no CPT: 1.2µM*; IL-1B inflam inh: -81*; HT1080 IDH1KD tx: 15%; HT1080NT lethal: 10%

How did COc1cc(/C=C/C(=O)N2CCN(C(=O)/C=C/c3cc(OC)c(OC)c(OC)c3)CC2)cc(OC)c1OC do in these assays?
DT40 TDP1 CPT: -4%; DT40 TDP1 no CPT: -16%; IL-1B inflam inh: -8; HT1080 IDH1KD tx: 15%; HT1080NT lethal: 19%

What do the screens show for `COc1ccc(N2CCN(C(=O)c3ccc4c(=O)n(Cc5ccc6c(c5)OCO6)c(=O)[nH]c4c3)CC2)cc1`?
DT40 TDP1 CPT: -6%; DT40 TDP1 no CPT: 6%; IL-1B inflam inh: 24; HT1080 IDH1KD tx: 11%; HT1080NT lethal: 6%

Results for Oc1ccc(-c2nc3c4c(ncn3n2)-c2ccccc2CC42CCCC2)cc1 ?
DT40 TDP1 CPT: 15µM*; DT40 TDP1 no CPT: 16µM*; IL-1B inflam inh: -1; HT1080 IDH1KD tx: 17%; HT1080NT lethal: 12%

How did Cc1ccc(-c2cc(C(=O)Nc3cccnc3)c3ccccc3n2)o1 do in these assays?
DT40 TDP1 CPT: 16µM*; DT40 TDP1 no CPT: inconclusive; IL-1B inflam inh: 8; HT1080 IDH1KD tx: inconclusive; HT1080NT lethal: inconclusive

What do the screens show for `Clc1ccc(SCCCCN2CCOCC2)cc1`?
DT40 TDP1 CPT: -28%; DT40 TDP1 no CPT: -29%; IL-1B inflam inh: -1; HT1080 IDH1KD tx: -2%; HT1080NT lethal: -4%

Results for CCOc1ccc(OCC)c(NS(=O)(=O)c2cc(-c3onc(C)c3C)ccc2OC)c1 ?
DT40 TDP1 CPT: -17%; DT40 TDP1 no CPT: -9%

How did CN(C)C1=NC[C@H](Cc2ccccc2)N1CC1CCCCCC1 do in these assays?
DT40 TDP1 CPT: 5.8µM*; DT40 TDP1 no CPT: 15µM*; IL-1B inflam inh: -12; HT1080 IDH1KD tx: -26%; HT1080NT lethal: -11%

What do the screens show for `Cc1cc(NCCO)nc(N2CCOCC2)n1`?
DT40 TDP1 CPT: 1%; DT40 TDP1 no CPT: -20%; IL-1B inflam inh: 3; HT1080 IDH1KD tx: 12%; HT1080NT lethal: 10%

Results for COc1ccc2c(c1)CC/C(=C/c1ccncc1)C2=O ?
DT40 TDP1 CPT: 16µM*; DT40 TDP1 no CPT: 16µM*; IL-1B inflam inh: -105*; HT1080 IDH1KD tx: -10%; HT1080NT lethal: 0%

Results for COc1ccc(OC)c(-c2cc(C(=O)Nc3cc(C)on3)no2)c1 ?
DT40 TDP1 CPT: -19%; DT40 TDP1 no CPT: -3%; IL-1B inflam inh: 7; HT1080 IDH1KD tx: 2%; HT1080NT lethal: 15%

Results for NS(=O)(=O)c1ccc(CCNCc2ccccc2OCc2ccc(F)cc2)cc1 ?
DT40 TDP1 CPT: inconclusive; DT40 TDP1 no CPT: 21µM*; IL-1B inflam inh: -90*; HT1080 IDH1KD tx: inconclusive; HT1080NT lethal: inconclusive

How did CCc1c(O)cc2n(c1=O)-c1ccc(Cl)cc1C2(C)C do in these assays?
DT40 TDP1 CPT: inconclusive; DT40 TDP1 no CPT: inconclusive; IL-1B inflam inh: 10; HT1080 IDH1KD tx: inconclusive; HT1080NT lethal: inconclusive

What do the screens show for `Cc1ccc(-n2c(SCC(=O)NC3CCS(=O)(=O)C3)nc3ccccc3c2=O)c(C)c1` (configuration not stated)?
DT40 TDP1 CPT: inconclusive; DT40 TDP1 no CPT: 16µM*; IL-1B inflam inh: 0; HT1080 IDH1KD tx: -8%; HT1080NT lethal: -10%

How did COc1cc(-c2cc(NC(C)=O)c3ncc(-c4ccccc4)n3c2)cc(OC)c1OC do in these assays?
DT40 TDP1 CPT: inconclusive; DT40 TDP1 no CPT: inconclusive; IL-1B inflam inh: -60*; HT1080 IDH1KD tx: inconclusive; HT1080NT lethal: inconclusive
